Screening data deposited in PubChem by National Center for Advancing Translational Sciences (NCATS).
Pf Dd2 growth: blocks in vitro growth of P. falciparum Dd2; P. falciparum Dd2 growth, SYBR Green, 72 h; Potency, µM (series often up to 28.9 µM), without a hit: top-dose activity, negative = inhibition, hits mostly inhibitors; hit rate 4.3% among 120,000; AID 1347417; active = well fitted inhibition curve with a large enough effect;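 note: plate controls were DMSO vehicle for no effect and reference drug for full effect; nearly all actives have a fitted effect of over 65% in size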
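Infected erythrocytes (Dd2, 0.3% parasitemia, 2.5% hematocrit final) are added to compound in RPMI-1640/Albumax II medium, grown 72 h at 37C in low oxygen, then lysed with saponin/Triton-X containing SYBR Green and read by fluorescence.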
* hit, by the source's call; i = inactive; [ ] = dose if it differs, or a comment. The full list was thinned out, with hits kept by preference. Potency is the fitted concentration of half-maximal effect.

SMILES | Pf Dd2 growth
CN1c2cc(C(=O)N3CCN(c4ccc(F)cc4)CC3)ccc2C(=O)N2CCCCCC21 (stereo unspecified) | i
CCn1cc(S(=O)(=O)c2ccc(OC)cc2)c(=O)c2cc(F)c(N3CCCCCC3)cc21 | -24%
NC(=O)[C@@H](Cc1c[nH]c2ccccc12)NC(=O)[C@@H]1C[C@@H](NS(=O)(=O)c2cccs2)CCN1C(=O)[C@@H](O)[C@H](O)C(=O)O | -1%
Cc1cccc(N2C(=O)CSC23C(=O)N(CC(=O)NCc2ccccc2Cl)c2ccccc23)c1 (stereo unspecified) | 10µM*
O=C(c1cccc(F)c1)N1CCC(Oc2ccccc2-c2nc(C3CCOCC3)no2)C1 (stereo unspecified) | -2%
COc1ccc(NC(=O)c2ccc(-c3nnc4ccc(NC(=O)C5CCC5)cn34)cc2)cc1 | 1µM*
CC1=C[C@@H](CN2CCC(CO)CC2)[C@H](C(C)C)C[C@H]1Cc1nnc(-c2ccc([N+](=O)[O-])cc2)o1 | 3.5µM*
CCc1ccc(NC(=O)CC(c2cc(OC)c(OC)c(OC)c2)N2Cc3ccccc3C2=O)cc1 (stereo unspecified) | -19%
CC(=O)N1CC2(Cc3ccccc31)CN(C(=O)C1CCCC1)C2 | -23%[44.1 µM]
Cc1cc(C)cc(NC(=O)Cn2c(-c3cccc(Cl)c3)nc(C)c(CCO)c2=O)c1 | 10µM*
O=C(Nc1ccc2ncnc(N3CCCCC3)c2c1)c1ccccc1Br | i
COc1cccc(-c2cc3c(=O)n(CCNC(=O)c4ccc(F)cc4)ccn3n2)c1 | -15%
CCOC(=O)c1c(C)oc2nc(C)nc(NCCc3ccc(OC)c(OC)c3)c12 | -25%
Cc1c(C(=O)OC2CCC(C)CC2)[nH]c2c1C(=O)CC(c1ccccc1Cl)C2 (stereo unspecified) | -27%
Cc1cccc(CN2C[C@]34C=C[C@H](O3)C(C(=O)N(C)Cc3nnc(C)o3)C4C2=O)c1 (stereo partly specified) | 12%
CN(Cc1ccc(F)cc1)C1CCc2ccccc21 (stereo unspecified) | -3%[44.1 µM]
O=C(NC1CC1)c1ccc2nnc(-c3ccc(C(F)(F)F)cc3)n2c1 | 4%
CCC(=O)N1CC(n2cc(C(=O)NCC3CC3)nn2)C1 | -5%
c1cc(CN2CCNc3cc(-c4ccsc4)ncc3C2)ccn1 | i
CC1CCN(S(=O)(=O)c2ccc3nc(NCc4ccc(N(C)C)cc4)ccc3c2)CC1 | 11µM*
O=C(Cc1ccccc1)N1CCCC2(C1)Nc1cccnc1NC2=NC1CCCC1 (stereo unspecified) | i[5.79 µM]
CCc1ccc(S(=O)(=O)c2cn(C)c3cc(OC)c(OC)cc3c2=O)cc1 | i
Cc1cccc(CN2CCCOCCNC(=O)[C@@H]3CCCC[C@@H]32)c1 | i
CCOC(=O)C1(Cc2ccc(F)cc2F)CCCN(C(=O)c2c(C)nc3ncccn23)C1 (stereo unspecified) | -12%
COc1ccc2cc(C(=O)NC3CCN(C(=O)N4CC5CC(C4)[C@H]4CCCC(=O)N4C5)CC3)[nH]c2c1 (stereo partly specified) | i
SMILES | Pf Dd2 growth
COc1cccc([S+](=O)([O-])N2CCCC3(CC(c4ccccn4)=NO3)C2)c1 (stereo unspecified) | -4%
CC[C@@]1(C(=O)O)C[C@H](C(=O)NC(CO)CO)[C@H](c2ccc(F)cc2)N1C | -12%
Cc1ccc(-c2nccn3cc(C(=O)N4CCN(c5ncccn5)CC4)nc23)cc1 | i
CCC(Cn1nnc2ccccc2c1=O)NC(=O)Nc1ccc(C)cc1 (stereo unspecified) | 17%
COc1ccc(Cn2c(SCc3ccc(C(=O)NC4CCCCC4)cc3)nc3ccncc32)cc1 | 7.9µM*
Cc1noc(-c2cn(C3CCN(C(=O)c4cccc(N(C)C)c4)CC3)nn2)n1 | -15%
O=C(Nc1ccccc1CCc1ccccn1)C1CCN(c2cnn(Cc3ccccc3)c(=O)c2)C1 (stereo unspecified) | 4.5µM*
COc1cc(F)ccc1-c1cc(-c2ccc(=O)[nH]c2)c2cncn2c1 | i
CC(=O)N1C[C@H](NS(=O)(=O)c2ccc(C)c(Cl)c2)[C@@H](C2CC2)C1 | -2%
COc1cccc(C(=O)N2CCC(n3cc(-c4nc(-c5ccccc5)no4)nn3)CC2)c1 | -7%
CCOc1ccc(C2c3[nH]c4ccccc4c3CCN2C(=O)Cc2cccc(OCC)c2OCC)cc1 (stereo unspecified) | 11µM*
COc1ccc2nc(CO[C@H]3CN(Cc4cccc(OC)n4)C[C@H]3F)[nH]c2c1 | -2%[44.1 µM]
Cc1cc(Cl)ccc1NC1CN(C(=O)OC(C)(C)C)C1 | -9%[44.1 µM]
Cc1noc(C)c1Cc1ccc(C(=O)N2CCC(C)(c3noc(-c4ccccn4)n3)CC2)o1 | -8%
Cc1cc(C(=O)N2C[C@@H](CO)[C@H](c3ccccn3)C2)ccn1 | 43%
Cn1cc(-c2cnc(Nc3ccncc3)c3c2CCO3)cn1 | -1%[44.1 µM]
Cc1cccc(N2CCN(C(=O)c3ccc4c(c3)N(C)C3CCCCCN3C4=O)CC2)c1 (stereo unspecified) | 8.9µM*
CCOc1ccc(S(=O)(=O)c2cn(Cc3ccccc3C)c3ccc(OC)cc3c2=O)cc1 | 4.5µM*
O=C1COCC2(CN1Cc1cccc(OC(F)(F)F)c1)CN(c1ccccc1F)C2 | 2.5µM*
Fc1ccc(Cc2nc3nccc(-c4ccsc4)n3n2)cc1 | i
